Data from PubChem BioAssay.
Calls of active or inactive are those of the source.

Legend:
Albumin (Bos taurus) = Albumin (Bos taurus) (UniProt P02769); assay: bovine serum albumin binders on microarray, profiling panel, artefact control for SMM control protein annotation, biochemical, small-molecule microarray, Alexa647 label, 635/667 nm fluorescence (AID 1118); details: BSA-A647 binding, fluorescence 635 nm, higher = more signal;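 also: score merges 667 nm emission intensity and signal-to-noise per printed compound spot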
Albumin (Bos taurus), sequence (P02769 whole entry, looked up): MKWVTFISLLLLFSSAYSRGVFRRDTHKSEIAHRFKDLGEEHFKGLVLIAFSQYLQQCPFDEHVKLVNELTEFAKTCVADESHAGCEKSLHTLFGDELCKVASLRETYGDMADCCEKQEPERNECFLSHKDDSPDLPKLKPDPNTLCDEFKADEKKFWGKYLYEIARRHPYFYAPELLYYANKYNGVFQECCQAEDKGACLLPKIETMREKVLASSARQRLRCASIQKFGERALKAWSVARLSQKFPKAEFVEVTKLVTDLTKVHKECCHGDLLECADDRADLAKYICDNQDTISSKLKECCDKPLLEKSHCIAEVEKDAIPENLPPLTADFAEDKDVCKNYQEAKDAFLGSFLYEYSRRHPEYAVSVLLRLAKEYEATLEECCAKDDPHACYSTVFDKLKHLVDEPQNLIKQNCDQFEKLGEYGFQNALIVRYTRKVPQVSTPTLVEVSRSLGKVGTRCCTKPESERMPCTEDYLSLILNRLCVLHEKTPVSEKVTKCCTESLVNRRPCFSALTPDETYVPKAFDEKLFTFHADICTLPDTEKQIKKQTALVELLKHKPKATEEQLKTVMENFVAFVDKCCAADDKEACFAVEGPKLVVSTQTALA

[1] = small-molecule microarray binders of probe aXIP, primary screen, biochemical, NeuroSMM set, 635/667 nm fluorescence (AID 1119); details: higher = more signal, called active from +8 up or from −8 down;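 also: probe is the protein aXip251-270 applied at 1 µg/mL to compound-printed slides; binding of probe to printed compounds measured as 667 nm fluorescence plus signal to noise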
[2] = small-molecule binders of probe aNOTCH3, primary screen, biochemical, small-molecule microarray, 635/667 nm fluorescence (AID 1120); details: higher = more signal;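 also: probe is a biotin-tagged antibody raised against NOTCH3 rather than NOTCH3 protein; score merges spot fluorescence near 667 nm with spot signal to noise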
[3] = small-molecule binders of probe aNOTCH2, primary screen, biochemical, small-molecule microarray, 635/667 nm fluorescence (AID 1121); details: higher = more signal;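 also: score merges feature fluorescence read at 667 nm with its signal to noise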
[4] = biological target: Carbonic anhydrase 2 (Homo sapiens) (UniProt P00918); assay: CAII small-molecule binders, profiling panel, biochemical, small-molecule microarray, Alexa647-labelled CAII (AID 1122); details: CAII-A647 binding fluorescence, higher = more signal
[5] = COS7 lysate on small-molecule microarray, probe aHis, 635 nm (AID 1123); details: COS7 cell lysate, fluorescence, higher = more signal;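 also: z-score combines 667nm fluorescence intensity with signal-to-noise per printed compound spot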
[6] = compound binding in COS7 lysate, probe aLAP1, primary screen, cell lysate, small-molecule microarray (AID 1124); details: probe aLAP1, fluorescence, higher = more signal;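 also: lysate comes from COS7 cells expressing LAP1 and is applied at 0.3 µg/mL; score merges spot fluorescence near 667 nm with signal-to-noise over triplicate slides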
Sam68 (KHDRBS1) = assay: Sam68 small-molecule binders, primary screen, biochemical, small-molecule microarray, 635 nm fluorescence (AID 1125); details: small-molecule microarray binding, higher = more signal;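 also: score merges 667 nm channel intensity with signal to noise over triplicate slides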
[7] = system: Chordin-like protein 2 (CHRDL2); assay: CHRDL2 small-molecule binders, primary screen, biochemical, small-molecule microarray, 635 nm fluorescence (AID 1126); details: small-molecule microarray binding, fluorescence 635 nm; higher = more signal;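 also: printed compound slides probed with Chrdl2 protein at 4 µg/mL for 1 h at 4 C; score merges 667 nm emission intensity with signal to noise over three replicate slides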
[8] = biological target: Concanavalin-A (Canavalia ensiformis) (UniProt P02866); assay: ConA small-molecule binders, primary screen, artefact control for SMM control protein annotation, biochemical, small-molecule microarray, Alexa647 label, 635 nm (AID 1127); details: ConA-A647 binding fluorescence, higher = more signal;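 also: z combines 667 nm emission intensity with signal-to-noise across three replicate slides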
Concanavalin-A (Canavalia ensiformis), sequence (P02866 whole entry, looked up): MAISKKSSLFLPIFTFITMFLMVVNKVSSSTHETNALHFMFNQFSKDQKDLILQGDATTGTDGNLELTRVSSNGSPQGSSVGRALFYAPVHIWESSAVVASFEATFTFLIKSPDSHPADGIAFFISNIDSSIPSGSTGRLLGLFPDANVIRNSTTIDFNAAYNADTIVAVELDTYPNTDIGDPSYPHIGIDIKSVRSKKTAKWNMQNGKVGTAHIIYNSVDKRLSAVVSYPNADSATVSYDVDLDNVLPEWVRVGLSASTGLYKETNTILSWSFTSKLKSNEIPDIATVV

## C=CCNC(=O)[C@@H]1[C@H]2C(=O)O[C@H](c3ccccc3)[C@H](c3ccccc3)N2[C@H](c2ccc(O)cc2)[C@@]12C(=O)Nc1ccc(C#CC3(O)CCCCCC3)cc12
Albumin (Bos taurus)
  composite z-score: -0.277
[1]
  composite Z-score: 0.156 (inactive)
[2]
  composite z-score: 0.39
[3]
  composite z-score: -0.179
[4]
  composite z-score: 0.653
[5]
  composite z-score: 1.04
[6]
  composite z-score: 0.107
Sam68 (KHDRBS1)
  composite z-score: -0.133
[7]
  composite z-score: 0.227
[8]
  composite z-score: -0.197

## CC(C)C(=C=CC[C@@H](O)c1ccc(OCCO)cc1)CCO
Albumin (Bos taurus)
  composite z-score: 0.261
[1]
  composite Z-score: -0.488 (inactive)
[2]
  composite z-score: -0.0259
[3]
  composite z-score: -0.14
[4]
  composite z-score: 0.601
[5]
  composite z-score: 0.583
[6]
  composite z-score: -0.178
Sam68 (KHDRBS1)
  composite z-score: 0.275
[7]
  composite z-score: 0.184
[8]
  composite z-score: 0.224

## C=CCNC(=O)[C@H]1[C@@H]2C(=O)O[C@@H](c3ccccc3)[C@@H](c3ccccc3)N2[C@@H](c2ccccc2OCCO)[C@]12C(=O)N(C(=O)OCCOC)c1ccccc12
Albumin (Bos taurus)
  composite z-score: 0.813
[1]
  composite Z-score: -0.104 (inactive)
[2]
  composite z-score: -0.161
[3]
  composite z-score: -0.153
[4]
  composite z-score: 0.567
[5]
  composite z-score: 1.96
[6]
  composite z-score: 0.883
Sam68 (KHDRBS1)
  composite z-score: 1.21
[7]
  composite z-score: 0.414
[8]
  composite z-score: 1.13

## CCC[C@@H]1[C@@H](Sc2ccccc2)[C@@H](C(=O)O)[C@H](c2ccc(C)cc2)N1S(=O)(=O)c1ccc(C)cc1
Albumin (Bos taurus)
  composite z-score: 0.771
[1]
  composite Z-score: 0.398 (inactive)
[2]
  composite z-score: 0.322
[3]
  composite z-score: -0.0794
[4]
  composite z-score: 0.594
[5]
  composite z-score: 2.65
[6]
  composite z-score: 1.39
Sam68 (KHDRBS1)
  composite z-score: 1.33
[7]
  composite z-score: -0.432
[8]
  composite z-score: 1.23

## C=C(COC)C(=O)CC[C@@H](OC(C)=O)c1ccc(OCCO)cc1
Albumin (Bos taurus)
  composite z-score: -0.561
[1]
  composite Z-score: 0.392 (inactive)
[2]
  composite z-score: 0.0426
[3]
  composite z-score: -0.125
[4]
  composite z-score: 0.648
[5]
  composite z-score: 0.206
[6]
  composite z-score: -0.217
Sam68 (KHDRBS1)
  composite z-score: 0.744
[7]
  composite z-score: -0.127
[8]
  composite z-score: 0.891

## COCCCNC(=O)[C@@]1(Sc2ccc(C)cc2)CC(=O)N(C2CCCCC2)[C@@H]1c1ccc(CO)cc1I
Albumin (Bos taurus)
  composite z-score: 0.68
[1]
  composite Z-score: 0.441 (inactive)
[2]
  composite z-score: 0.145
[3]
  composite z-score: -0.0096
[4]
  composite z-score: 0.481
[5]
  composite z-score: 1.8
[6]
  composite z-score: 0.0839
Sam68 (KHDRBS1)
  composite z-score: 1.25
[7]
  composite z-score: 0.818
[8]
  composite z-score: 1.07

## CC(C)CNC(=O)[C@@H]1c2ccccc2C(=O)N(Cc2ccccc2Cl)[C@H]1c1ccc(CO)cc1
Albumin (Bos taurus)
  composite z-score: -0.261
[1]
  composite Z-score: 0.191 (inactive)
[2]
  composite z-score: -0.212
[3]
  composite z-score: -0.0404
[4]
  composite z-score: 0.687
[5]
  composite z-score: 1.57
[6]
  composite z-score: 0.397
Sam68 (KHDRBS1)
  composite z-score: -0.537
[7]
  composite z-score: -0.686
[8]
  composite z-score: -1.68

## CC(C)CNC(=O)[C@@H]1c2ccccc2C(=O)N(C2Cc3ccccc3C2)[C@H]1c1ccc(CO)cc1
Albumin (Bos taurus)
  composite z-score: -0.191
[1]
  composite Z-score: -0.577 (inactive)
[2]
  composite z-score: -0.219
[3]
  composite z-score: -0.0984
[4]
  composite z-score: 0.687
[5]
  composite z-score: 0.284
[6]
  composite z-score: 1.45
Sam68 (KHDRBS1)
  composite z-score: 0.547
[7]
  composite z-score: -0.0902
[8]
  composite z-score: 0.378

## COC(=O)[C@@]1(Cc2ccc(OC)cc2)[C@@H]2[C@@H](CC(=O)[C@H]2CC(=O)C(=O)N2CCCC2)CN1C(=O)c1ccccc1
Albumin (Bos taurus)
  composite z-score: 0.979
[1]
  composite Z-score: -0.766 (inactive)
[2]
  composite z-score: 1.75
[3]
  composite z-score: 1
[4]
  composite z-score: 0.856
[5]
  composite z-score: 3.45
[6]
  composite z-score: 0.921
Sam68 (KHDRBS1)
  composite z-score: 1.09
[7]
  composite z-score: 0.251
[8]
  composite z-score: 1.18

## O=C1O[C@H](c2ccccc2)[C@H](c2ccccc2)N2[C@H]1[C@@H](C(=O)NC[C@H](O)c1ccccc1)[C@]1(C(=O)Nc3ccc(C#CCCO)cc31)[C@H]2c1ccccc1OCCO
Albumin (Bos taurus)
  composite z-score: 0.695
[1]
  composite Z-score: 1.27 (inactive)
[2]
  composite z-score: -0.0581
[3]
  composite z-score: -0.0666
[4]
  composite z-score: 0.597
[5]
  composite z-score: 2.38
[6]
  composite z-score: 0.728
Sam68 (KHDRBS1)
  composite z-score: 1.29
[7]
  composite z-score: -0.189
[8]
  composite z-score: 1.02

## COC(=O)c1ccc([C@H](NC(=O)c2ccccc2)[C@]2(C)C[C@H]2C2CCCCC2)cc1
Albumin (Bos taurus)
  composite z-score: 0.543
[1]
  composite Z-score: 0.293 (inactive)
[2]
  composite z-score: 0.237
[3]
  composite z-score: -0.0282
[4]
  composite z-score: 0.158
[5]
  composite z-score: 1.89
[6]
  composite z-score: 0.416
Sam68 (KHDRBS1)
  composite z-score: 0.715
[7]
  composite z-score: -0.941
[8]
  composite z-score: 0.551

## CO[C@H]1O[C@H](CO)[C@@H](OC(=O)Nc2ccc3c(c2)OCO3)[C@@H]2OC(=O)[C@@H](Cc3ccccc3)C/C=C/C[C@H](Cc3ccccc3)C(=O)O[C@@H]12
Albumin (Bos taurus)
  composite z-score: -0.052
[1]
  composite Z-score: 0.883 (inactive)
[2]
  composite z-score: 0.274
[3]
  composite z-score: 0.0318
[4]
  composite z-score: 0.552
[5]
  composite z-score: 0.859
[6]
  composite z-score: 0.48
Sam68 (KHDRBS1)
  composite z-score: 0.943
[7]
  composite z-score: 0.455
[8]
  composite z-score: 0.921

## COCC(=C=CC[C@@H](O)c1ccc(OCCO)cc1)C[C@@H](O)COCc1ccccc1
Albumin (Bos taurus)
  composite z-score: 0.769
[1]
  composite Z-score: -0.727 (inactive)
[2]
  composite z-score: 0.0528
[3]
  composite z-score: -0.0796
[4]
  composite z-score: 0.805
[5]
  composite z-score: 2.3
[6]
  composite z-score: 0.686
Sam68 (KHDRBS1)
  composite z-score: 1.28
[7]
  composite z-score: 0.0466
[8]
  composite z-score: 0.547

## COCCOC(=O)N1C(=O)[C@@]2(c3cc(C#CC4=CCCCC4)ccc31)[C@H](c1ccccc1OCCO)N1[C@H](c3ccccc3)[C@H](c3ccccc3)OC(=O)[C@H]1[C@@H]2C(N)=O
Albumin (Bos taurus)
  composite z-score: -0.0123
[1]
  composite Z-score: -0.463 (inactive)
[2]
  composite z-score: 0.0174
[3]
  composite z-score: -0.0728
[4]
  composite z-score: 0.265
[5]
  composite z-score: 1.14
[6]
  composite z-score: 0.561
Sam68 (KHDRBS1)
  composite z-score: 1.28
[7]
  composite z-score: 0.492
[8]
  composite z-score: 1.13

## CCCC[C@H]1OB(O)C[C@H]2C1=C(C)C[C@H]1C(=O)C=CC(=O)[C@H]12
Albumin (Bos taurus)
  composite z-score: -0.324
[1]
  composite Z-score: -0.0764 (inactive)
[2]
  composite z-score: 0.0159
[3]
  composite z-score: -0.106
[4]
  composite z-score: 0.011
[5]
  composite z-score: 0.423
[6]
  composite z-score: 0.121
Sam68 (KHDRBS1)
  composite z-score: 1.04
[7]
  composite z-score: 0.821
[8]
  composite z-score: 0.544

## C=CCC(OC(C)=O)[C@@H]1[C@@H](N(Cc2cc3ccccc3o2)C(=O)Cc2ccc(OC)cc2)c2cc(OCCCO)ccc2N1C(=O)Cc1ccc(OC)cc1 (stereo not given in full)
Albumin (Bos taurus)
  composite z-score: -0.477
[1]
  composite Z-score: -0.188 (inactive)
[2]
  composite z-score: -0.0711
[3]
  composite z-score: -0.153
[4]
  composite z-score: 0.426
[5]
  composite z-score: -0.188
[6]
  composite z-score: 0.107
Sam68 (KHDRBS1)
  composite z-score: -0.0765
[7]
  composite z-score: 0.208
[8]
  composite z-score: -0.395

## Cc1ccccc1C(O)C1C=CC2C(=O)N(c3ccccc3)C(=O)C2N1Nc1ccccc1F (stereo not given)
Albumin (Bos taurus)
  composite z-score: 1.03
[1]
  composite Z-score: 0.805 (inactive)
[2]
  composite z-score: 0.195
[3]
  composite z-score: 0.161
[4]
  composite z-score: 0.77
[5]
  composite z-score: 3.01
[6]
  composite z-score: -0.0703
Sam68 (KHDRBS1)
  composite z-score: 1.23
[7]
  composite z-score: -0.52
[8]
  composite z-score: 1.09
